# According to PubChem BioAssay AID493191 (Broad Institute, 2011):
# Screen size: about 1,300 compounds; about 330 (25%) were called active. The list is a sample of the results. Potency and affinity values are given separately. Unmarked numbers belong to inactive results. The rule behind the calls is not given here.
# Assay: growth inhibition of MALME3 cells – cell-based, CellTiter-Glo, cherry-picked, orthogonal assay for MITF inhibitor project, dose response (AID 493191)
# Conditions: MALME3 melanoma viability, CellTiter-Glo luminescence, 24 h; series mostly up to 35 µM; activity change, negative = inhibition: at the top concentration
row,SMILES,"activity change, negative = inhibition"
1,CC(C)CN=C(NS(=O)(=O)c1ccccc1)C(Cl)(Cl)Cl,-24%
2,CC(=O)c1c(C)[nH]c(C(=O)Nc2ccc(C)c(C)c2)c1C,3.78%
3,Cc1ccc(C(=O)Nc2nc3ccc(Cl)cc3s2)o1,-11.7%
4,Cc1cc(C(F)(F)F)c2c(N)c(C(=O)Nc3cc(C)on3)sc2n1,-11.1%
5,O=C(Nc1nc2ccccc2s1)c1ccccc1[N+](=O)[O-],-1.9%
6,CN(c1ccc2nc3ccccc3c(=O)n2n1)C1CCCCC1,-31%
7,CCOc1ccccc1-c1nc(-c2ccc(C)nc2OC)no1,-11.6%
8,CC(=O)Nc1nc(C)c(-c2csc(Nc3cccc(C(C)=O)c3)n2)s1,-27.3%
9,COc1ccccc1-c1nc(-c2ccc(C)nc2OC)no1,0.036%
10,CS(=O)(=O)c1nc(-c2ccc(F)cc2)cc(C(F)(F)F)n1,-44.8%
11,CCOC(=O)c1cnc2c(ccc3ccccc32)c1N,-7.34%
12,O=C(N/N=C\c1cc(Br)ccc1O)c1ccc(S(=O)(=O)N2CCCCC2)cc1,-36.8%
13,O=C(Nc1ccc(S(=O)(=O)N2CCCCCC2)cc1)c1[nH]ncc1[N+](=O)[O-],-28%
14,Cc1ccc(NC(=O)c2ccc([N+](=O)[O-])s2)cc1S(=O)(=O)N1CCOCC1,-23%
15,O=C(Nc1ccc(Cl)c(S(=O)(=O)N2CCOCC2)c1)c1ccc(OCC2CCCO2)cc1 (centres undefined),-44.9%
16,O=C(Nc1cccc(Cl)c1)Nc1cc(S(=O)(=O)N2CCCCC2)ccc1Cl,-29.2%
17,O=C1CN(c2ccccc2)C(=S)N1C(=O)c1ccc(Br)cc1,1.54%
18,COc1ccc(NC(=O)c2cc(F)cc(F)c2)cc1Cl,4.16%
19,CN(C)c1ccc(NC(=O)Nc2ccc3c(c2)nnn3C)cc1,4.8%
20,O=[N+]([O-])/C=C\c1ccc(N2CCOCC2)cc1,-43.3%

row,SMILES,"activity change, negative = inhibition"
1,COc1ccc(C(NC(C)=O)c2ccc3cccnc3c2O)c(OC)c1 (centres undefined),-12.3%
2,CCOC(=O)c1ccc2nc(C)c(CCC(C)=O)c(Cl)c2c1,2.96%
3,COc1ccc(C(=O)Nc2ccc(C)cn2)c(OC)c1,-12.9%
4,CC(C)N1C(=O)S/C(=C\c2ccc(-c3ccc(Cl)c(C(=O)O)c3)o2)C1=O,-3.04%
5,COC(=O)c1ccc(COc2ccc3c(c2)CCC3)o1,8.31%
6,CN=c1scc(-c2ccccc2F)n1/N=C/c1ccc[nH]1,-34.7%
7,O=C(/C=C/c1ccc2c(c1)OCO2)N1CCCCC1,-4.57%
8,CCC(=O)NC(c1ccccc1OC)c1ccc2cccnc2c1O (centres undefined),-33.2%
9,CCCC(=O)NC(c1ccc(OC)c(OC)c1)c1cc(Cl)c2cccnc2c1O (centres undefined),-18%
10,COc1cnc(-c2ccccn2)nc1NC(C)C,-17.5%
11,COc1ccc(C(=O)CCNc2ccc(F)cc2)cc1,-6.85%
12,COc1ccc(C(=O)C(CN2CCCC2)c2ccccc2)cc1 (centres undefined),-17.8%
13,COc1ccc(C(=O)C(CN2CCOCC2)c2ccccc2)cc1 (centres undefined),1.65%
14,CCNC(=O)CC1C(=O)N(c2ccc(F)cc2)C(=O)N1CCc1ccc(OC)cc1 (centres undefined),5.54%
15,c1ccc(-n2ncc3c(NCc4cccs4)ncnc32)cc1,-1.69%
16,CC(C)(C)c1ccc(C(=O)Nc2sc3c(c2C(=O)O)CCC3)cc1,4.71%
17,Cc1cc(C)c2c(N)c(C(=O)Nc3ncc(C)s3)sc2n1,-25.4%
18,O=C(CC(=O)c1ccccc1)Nc1ccccc1,4.25%
19,O=C(CNC(=O)c1ccc(Br)cc1)c1ccccc1,6.33%
20,C/C(=N/N=C(/C)c1cccs1)c1cccs1,-2.97%

row,SMILES,"activity change, negative = inhibition"
1,CCC[n+]1c(C)sc2c3c(ccc21)CCCC3,-45%
2,Cn1cc([N+](=O)[O-])c(C(=O)Nc2cc(Oc3ccccc3)cc([N+](=O)[O-])c2)n1,-58.6%
3,Cc1nc2cc(NC(=O)Nc3cccc([N+](=O)[O-])c3)ccc2n1C,3.83%
4,Cc1cc(C)c2c(N)c(C(=O)N/N=C/c3cccnc3)sc2n1,4.39%
5,O=C(O)C1CCN(C(=O)OCc2ccccc2)CC1,2.88%
6,O=C(/C=C/c1ccc([N+](=O)[O-])s1)N1CCCC1,-43.5%
7,CC1CC(C)CN(C(=O)/C=C/c2ccc([N+](=O)[O-])s2)C1 (centres undefined),-44.7%
8,O=C(/C=C/c1ccccc1)Nc1cccc(C(=O)O)c1,-3.9%
9,Cc1ccc(NC(=O)/C=C/c2ccc([N+](=O)[O-])s2)c(C)c1,-33.7%
10,CC(C)N=c1c([N+](=O)[O-])nn(C)n1O,2.73%
11,OCC1OC(n2cnc3c(NCc4ccco4)ncnc32)C(O)C1O (centres undefined),-21.7%
12,CC(Oc1ccc(F)cc1)C(=O)Nc1nc(-c2ccccn2)cs1 (centres undefined),-6.21%
13,CCC(=O)NCCc1nc2cc(NC(=O)c3cccc([N+](=O)[O-])c3)ccc2n1C,7.29%
14,COc1ccc(NS(=O)(=O)c2cc(NC(=O)CNC(=O)c3cccc(OC)c3)ccc2C)cc1,25.5%
15,O=C(Cn1cnc2ccccc2c1=O)Nc1ccc2c(c1)OCCO2,12.2%
16,Cc1cc(C)n(-c2ccc(C(=O)Nc3ccc(C)c(S(=O)(=O)N4CCOCC4)c3)cc2)n1,-3.78%
17,O=C(Nc1ccc(F)c(Cl)c1)c1ccc2c(c1)OCO2,3.21%
18,O=C(N/N=C\c1cc(Cl)ccc1O)c1ccc(S(=O)(=O)N2CCCCC2)cc1,-27.4%
19,CCN1CCc2c(sc(NC(=O)c3ccc(S(=O)(=O)N4CCCCCC4)cc3)c2C(=O)NC)C1,1.75%
